Common to all, as to experiment: DAPPL (digital affinity profiling via proximity ligation, sequencing); 10 mM Tris-HCl pH 7.5, 50 mM NaCl, 1 mM DTT, 4% glycerol, room temperature, 30 min; GST-TFs on glutathione beads, 16-mer random dsDNA library, 0.1% formaldehyde crosslink after washing; high values mean tight binding
Holding throughout (settings): protein: recombinant; tags: N-terminal GST; dsDNA, one strand shown

The target in one experiment is T1, FLI1 (Homo sapiens, UniProt Q01543 1-452).
T1 sequence: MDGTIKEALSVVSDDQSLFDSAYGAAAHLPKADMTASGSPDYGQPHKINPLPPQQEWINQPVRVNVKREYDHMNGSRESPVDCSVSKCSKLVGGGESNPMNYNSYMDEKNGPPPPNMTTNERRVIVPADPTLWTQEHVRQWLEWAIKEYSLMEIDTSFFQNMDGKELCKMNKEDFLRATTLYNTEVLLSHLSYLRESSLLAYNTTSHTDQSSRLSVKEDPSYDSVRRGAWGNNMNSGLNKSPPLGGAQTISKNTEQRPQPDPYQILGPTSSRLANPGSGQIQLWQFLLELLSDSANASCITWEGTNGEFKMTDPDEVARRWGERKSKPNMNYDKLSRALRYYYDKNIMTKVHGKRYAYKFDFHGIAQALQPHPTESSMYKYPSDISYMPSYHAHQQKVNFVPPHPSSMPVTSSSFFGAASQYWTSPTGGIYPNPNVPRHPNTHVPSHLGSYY
The method in brief:
(§1)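 A tag-only sample was pooled with DNA-barcoded human transcription factors that had been expressed in yeast as GST fusions and captured on glutathione beads. The pools were incubated for 30 min at room temperature with 200 nmole of a random double-stranded 16-mer DNA library in Tris/NaCl/DTT/glycerol buffer, then washed, crosslinked with 0.1% formaldehyde, proximity-ligated (BsaI/T4 ligase, 1 h, 37 °C), PCR-amplified and sequenced on an Illumina NextSeq500. Binding signal is each hexamer's read frequency for a factor divided by its frequency for the tag-only sample.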

The target of another experiment is T2, ELK1 (Homo sapiens, UniProt P19419 1-428).
T2 sequence: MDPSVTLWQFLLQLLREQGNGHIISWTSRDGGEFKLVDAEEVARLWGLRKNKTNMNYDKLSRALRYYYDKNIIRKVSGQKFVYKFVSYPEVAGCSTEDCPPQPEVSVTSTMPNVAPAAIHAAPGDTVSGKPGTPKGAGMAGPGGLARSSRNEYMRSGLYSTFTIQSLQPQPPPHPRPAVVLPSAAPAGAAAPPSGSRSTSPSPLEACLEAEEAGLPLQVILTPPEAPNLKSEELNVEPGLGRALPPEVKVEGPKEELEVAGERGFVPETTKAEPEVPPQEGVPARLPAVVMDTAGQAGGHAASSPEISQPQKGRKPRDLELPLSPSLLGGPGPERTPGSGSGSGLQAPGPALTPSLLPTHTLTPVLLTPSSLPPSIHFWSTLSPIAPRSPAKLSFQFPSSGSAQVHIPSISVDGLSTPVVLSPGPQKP
The method in brief:
as §1

For a further experiment, the target named is T3, GABPA (Homo sapiens, UniProt Q06546 1-454).
T3 sequence: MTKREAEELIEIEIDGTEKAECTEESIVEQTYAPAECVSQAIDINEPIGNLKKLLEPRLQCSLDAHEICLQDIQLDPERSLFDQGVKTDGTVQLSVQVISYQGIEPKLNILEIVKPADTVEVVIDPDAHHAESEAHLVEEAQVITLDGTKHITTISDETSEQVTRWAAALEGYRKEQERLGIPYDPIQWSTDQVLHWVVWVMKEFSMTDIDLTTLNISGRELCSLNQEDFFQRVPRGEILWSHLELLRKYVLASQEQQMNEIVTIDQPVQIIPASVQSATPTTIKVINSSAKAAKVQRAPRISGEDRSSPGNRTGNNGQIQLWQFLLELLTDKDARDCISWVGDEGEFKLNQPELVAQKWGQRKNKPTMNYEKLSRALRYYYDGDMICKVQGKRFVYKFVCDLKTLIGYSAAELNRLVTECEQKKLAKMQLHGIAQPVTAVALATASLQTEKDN
The method in brief: as §1

Another experiment deals with T4, ERG (Homo sapiens, UniProt P11308 1-479).
T4 sequence: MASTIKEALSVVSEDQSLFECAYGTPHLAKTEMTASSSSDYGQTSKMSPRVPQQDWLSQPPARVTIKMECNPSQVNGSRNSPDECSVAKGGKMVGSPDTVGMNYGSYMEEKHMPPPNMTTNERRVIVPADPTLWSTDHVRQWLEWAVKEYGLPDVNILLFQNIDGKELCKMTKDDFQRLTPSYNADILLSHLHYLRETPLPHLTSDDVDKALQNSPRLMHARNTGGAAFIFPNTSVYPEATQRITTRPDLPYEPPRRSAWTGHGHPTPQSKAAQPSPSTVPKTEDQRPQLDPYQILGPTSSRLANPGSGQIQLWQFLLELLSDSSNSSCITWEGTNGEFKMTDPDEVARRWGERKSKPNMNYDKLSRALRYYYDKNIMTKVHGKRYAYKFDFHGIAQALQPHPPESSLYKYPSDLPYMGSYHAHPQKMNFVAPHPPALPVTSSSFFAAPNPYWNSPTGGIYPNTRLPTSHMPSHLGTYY
The essentials:
as §1

The target in the next experiment is ELF1 (Homo sapiens, UniProt P32519 1-619). The method in brief:
as §1

The target in another experiment is T5, EHF (Homo sapiens, UniProt Q9NZC4 1-300).
T5 sequence: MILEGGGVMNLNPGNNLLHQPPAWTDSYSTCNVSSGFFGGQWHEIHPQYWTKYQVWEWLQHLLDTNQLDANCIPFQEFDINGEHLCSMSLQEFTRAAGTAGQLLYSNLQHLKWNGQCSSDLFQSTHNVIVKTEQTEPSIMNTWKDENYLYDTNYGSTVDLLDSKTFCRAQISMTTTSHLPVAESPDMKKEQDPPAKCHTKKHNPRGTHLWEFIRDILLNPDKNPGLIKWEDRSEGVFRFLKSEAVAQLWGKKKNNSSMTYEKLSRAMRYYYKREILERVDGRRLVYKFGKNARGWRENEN
The essentials:
as §1

In the next experiment the target is SPIB (Homo sapiens, UniProt Q01892 1-262). The method in brief: as §1
The next experiment has as its target T6, FEV (Homo sapiens, UniProt Q99581 1-238).
T6 sequence: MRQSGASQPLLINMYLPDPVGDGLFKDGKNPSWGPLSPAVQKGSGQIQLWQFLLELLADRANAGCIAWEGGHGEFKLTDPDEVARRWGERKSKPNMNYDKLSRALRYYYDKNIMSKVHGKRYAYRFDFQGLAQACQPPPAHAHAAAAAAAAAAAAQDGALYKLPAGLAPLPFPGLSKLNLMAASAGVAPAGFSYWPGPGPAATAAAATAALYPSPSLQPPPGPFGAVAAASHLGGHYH
The method in brief: as §1

For another experiment, the target named is ETV5 (Homo sapiens, UniProt P41161 1-510). The essentials:
as §1

Another experiment concerns the target T7, SPIC (Homo sapiens, UniProt Q8N5J4 1-248).
T7 sequence: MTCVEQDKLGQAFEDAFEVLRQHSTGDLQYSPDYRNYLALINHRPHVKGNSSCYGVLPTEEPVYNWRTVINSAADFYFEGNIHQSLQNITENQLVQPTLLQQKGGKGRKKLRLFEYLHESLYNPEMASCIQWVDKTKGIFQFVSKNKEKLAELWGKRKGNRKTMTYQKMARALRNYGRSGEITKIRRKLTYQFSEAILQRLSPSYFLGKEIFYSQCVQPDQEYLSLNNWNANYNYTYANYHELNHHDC
The essentials:
as §1

Another experiment deals with ELF4 (Homo sapiens, UniProt Q99607 1-663). The essentials: as §1
The next experiment addresses ETV1 (Homo sapiens, UniProt P50549 1-477). The method in brief: as §1
A further experiment deals with T8, ERF (Homo sapiens, UniProt P50548 1-548).
T8 sequence: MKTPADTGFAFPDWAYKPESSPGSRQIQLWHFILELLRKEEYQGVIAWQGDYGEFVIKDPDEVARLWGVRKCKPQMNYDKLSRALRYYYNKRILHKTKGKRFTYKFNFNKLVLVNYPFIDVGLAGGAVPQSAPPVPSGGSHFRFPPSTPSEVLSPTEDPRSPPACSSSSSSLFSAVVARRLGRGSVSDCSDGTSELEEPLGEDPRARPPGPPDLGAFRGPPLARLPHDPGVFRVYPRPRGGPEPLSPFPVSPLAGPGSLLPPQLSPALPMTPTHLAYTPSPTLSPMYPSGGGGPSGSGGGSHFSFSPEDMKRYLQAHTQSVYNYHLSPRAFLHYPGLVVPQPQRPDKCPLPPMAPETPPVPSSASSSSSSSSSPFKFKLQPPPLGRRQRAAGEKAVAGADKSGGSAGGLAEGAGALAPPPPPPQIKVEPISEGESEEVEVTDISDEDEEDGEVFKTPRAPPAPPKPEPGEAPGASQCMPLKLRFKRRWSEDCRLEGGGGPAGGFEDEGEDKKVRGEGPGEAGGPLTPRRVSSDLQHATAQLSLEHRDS
The method in brief:
as §1

In another experiment the target is T9, ETV3L (Homo sapiens, UniProt Q6ZN32 1-361).
T9 sequence: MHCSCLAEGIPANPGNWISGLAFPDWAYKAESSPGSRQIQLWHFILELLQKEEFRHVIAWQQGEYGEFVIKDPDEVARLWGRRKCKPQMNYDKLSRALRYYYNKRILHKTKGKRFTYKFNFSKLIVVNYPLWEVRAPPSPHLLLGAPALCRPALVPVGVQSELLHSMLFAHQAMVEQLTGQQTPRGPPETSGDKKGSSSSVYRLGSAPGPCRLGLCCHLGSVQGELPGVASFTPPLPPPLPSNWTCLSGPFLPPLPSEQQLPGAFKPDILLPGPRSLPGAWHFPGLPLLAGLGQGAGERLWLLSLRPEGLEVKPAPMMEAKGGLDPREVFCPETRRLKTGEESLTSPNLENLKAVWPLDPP
The method in brief: as §1

In the next experiment the target is T10, ETS2 (Homo sapiens, UniProt P15036 1-469).
T10 sequence: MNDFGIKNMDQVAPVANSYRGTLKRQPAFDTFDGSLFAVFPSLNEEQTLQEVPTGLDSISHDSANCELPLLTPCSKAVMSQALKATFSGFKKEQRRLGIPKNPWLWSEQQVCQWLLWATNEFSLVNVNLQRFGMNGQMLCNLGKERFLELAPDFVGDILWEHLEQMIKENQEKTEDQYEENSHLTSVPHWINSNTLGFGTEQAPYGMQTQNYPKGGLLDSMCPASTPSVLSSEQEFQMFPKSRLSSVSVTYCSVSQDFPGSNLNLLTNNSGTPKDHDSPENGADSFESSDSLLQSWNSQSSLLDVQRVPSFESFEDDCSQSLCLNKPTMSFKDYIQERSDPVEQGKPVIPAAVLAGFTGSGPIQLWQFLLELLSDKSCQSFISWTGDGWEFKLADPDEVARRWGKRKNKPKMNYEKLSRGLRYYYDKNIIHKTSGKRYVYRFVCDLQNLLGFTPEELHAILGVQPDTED
The essentials: as §1

Another experiment deals with T11, SPDEF (Homo sapiens, UniProt O95238 1-335).
T11 sequence: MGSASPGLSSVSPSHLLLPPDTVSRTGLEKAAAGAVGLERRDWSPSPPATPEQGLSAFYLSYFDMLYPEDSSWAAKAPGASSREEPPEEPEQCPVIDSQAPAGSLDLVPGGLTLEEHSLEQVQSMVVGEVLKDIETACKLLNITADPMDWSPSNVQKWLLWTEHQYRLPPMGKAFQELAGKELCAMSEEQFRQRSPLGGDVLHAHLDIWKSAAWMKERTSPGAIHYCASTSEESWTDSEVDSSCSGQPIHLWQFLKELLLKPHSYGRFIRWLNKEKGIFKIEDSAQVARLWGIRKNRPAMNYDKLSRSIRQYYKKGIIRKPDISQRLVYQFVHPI
The method in brief: as §1

For a further experiment, the target named is T12, ELF5 (Homo sapiens, UniProt Q9UKW6-2 1-255).
T12 sequence: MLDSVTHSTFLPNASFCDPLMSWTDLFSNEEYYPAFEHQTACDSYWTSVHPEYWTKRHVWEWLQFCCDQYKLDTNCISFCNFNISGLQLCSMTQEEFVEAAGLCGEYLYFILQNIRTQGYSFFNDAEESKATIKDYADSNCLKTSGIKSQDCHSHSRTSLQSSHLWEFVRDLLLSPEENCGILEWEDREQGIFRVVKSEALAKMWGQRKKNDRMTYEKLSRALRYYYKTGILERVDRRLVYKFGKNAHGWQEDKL
The essentials:
as §1

Another experiment addresses T13, ETV3 (Homo sapiens, UniProt P41162-2 1-143).
T13 sequence: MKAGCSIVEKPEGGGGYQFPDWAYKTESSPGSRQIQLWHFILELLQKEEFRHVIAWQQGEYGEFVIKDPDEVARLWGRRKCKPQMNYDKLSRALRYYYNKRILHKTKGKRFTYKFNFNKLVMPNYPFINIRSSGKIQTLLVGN
The method in brief: as §1

A further experiment addresses ETV6 (Homo sapiens, UniProt P41212 1-452). The method in brief:
as §1

Chain of ELF4 (Q99607 whole entry): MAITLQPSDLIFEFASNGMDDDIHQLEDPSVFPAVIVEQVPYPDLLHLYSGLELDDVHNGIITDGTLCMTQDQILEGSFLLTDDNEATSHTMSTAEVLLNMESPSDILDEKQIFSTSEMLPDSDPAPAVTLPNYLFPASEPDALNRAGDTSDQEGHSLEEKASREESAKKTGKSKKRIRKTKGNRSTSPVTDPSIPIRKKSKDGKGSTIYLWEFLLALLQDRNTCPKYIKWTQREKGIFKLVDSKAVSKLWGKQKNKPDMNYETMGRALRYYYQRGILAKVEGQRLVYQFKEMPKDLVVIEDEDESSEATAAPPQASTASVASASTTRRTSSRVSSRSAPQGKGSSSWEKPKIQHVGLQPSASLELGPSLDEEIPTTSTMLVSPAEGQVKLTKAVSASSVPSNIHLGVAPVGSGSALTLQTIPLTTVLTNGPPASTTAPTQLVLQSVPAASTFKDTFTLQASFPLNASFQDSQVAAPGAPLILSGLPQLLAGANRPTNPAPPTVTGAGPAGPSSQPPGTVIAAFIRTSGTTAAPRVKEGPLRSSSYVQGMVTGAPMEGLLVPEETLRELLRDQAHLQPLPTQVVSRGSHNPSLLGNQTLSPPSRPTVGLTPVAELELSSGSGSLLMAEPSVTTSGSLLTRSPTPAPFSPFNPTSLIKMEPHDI
Chain of ETV6 (P41212 whole entry): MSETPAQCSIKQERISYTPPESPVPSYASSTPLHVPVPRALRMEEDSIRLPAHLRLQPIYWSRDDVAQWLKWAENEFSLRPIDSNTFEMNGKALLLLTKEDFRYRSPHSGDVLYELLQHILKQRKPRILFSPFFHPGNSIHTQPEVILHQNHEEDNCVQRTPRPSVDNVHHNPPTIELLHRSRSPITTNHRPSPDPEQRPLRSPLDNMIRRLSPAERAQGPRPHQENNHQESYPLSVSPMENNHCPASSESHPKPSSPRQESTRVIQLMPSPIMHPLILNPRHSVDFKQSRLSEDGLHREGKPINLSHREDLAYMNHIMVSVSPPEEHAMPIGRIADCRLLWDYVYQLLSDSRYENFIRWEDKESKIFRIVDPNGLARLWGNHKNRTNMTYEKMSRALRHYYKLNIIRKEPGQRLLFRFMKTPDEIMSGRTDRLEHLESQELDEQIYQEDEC
Chain of ETV5 (P41161 whole entry): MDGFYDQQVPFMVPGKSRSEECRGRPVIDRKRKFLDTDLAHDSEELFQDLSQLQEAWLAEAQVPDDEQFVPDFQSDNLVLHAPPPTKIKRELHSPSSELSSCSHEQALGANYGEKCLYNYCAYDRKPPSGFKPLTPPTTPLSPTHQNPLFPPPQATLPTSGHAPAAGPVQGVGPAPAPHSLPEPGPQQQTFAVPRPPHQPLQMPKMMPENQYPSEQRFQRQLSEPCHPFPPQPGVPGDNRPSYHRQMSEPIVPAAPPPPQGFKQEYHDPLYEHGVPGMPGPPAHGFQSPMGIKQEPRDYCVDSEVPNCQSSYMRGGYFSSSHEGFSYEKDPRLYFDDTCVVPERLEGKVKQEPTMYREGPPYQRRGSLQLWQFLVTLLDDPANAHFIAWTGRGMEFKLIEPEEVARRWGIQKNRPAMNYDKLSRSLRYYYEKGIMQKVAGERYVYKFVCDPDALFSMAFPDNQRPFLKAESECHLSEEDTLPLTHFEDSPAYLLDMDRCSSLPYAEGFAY
Chain of SPIB (Q01892 whole entry): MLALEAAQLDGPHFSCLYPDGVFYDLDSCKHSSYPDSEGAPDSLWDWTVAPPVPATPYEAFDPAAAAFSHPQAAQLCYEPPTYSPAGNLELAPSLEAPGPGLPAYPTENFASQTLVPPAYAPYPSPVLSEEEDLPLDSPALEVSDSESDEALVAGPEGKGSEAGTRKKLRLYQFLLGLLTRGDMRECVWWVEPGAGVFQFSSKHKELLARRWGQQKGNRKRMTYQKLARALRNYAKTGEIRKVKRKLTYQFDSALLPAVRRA
Chain of ETV1 (P50549 whole entry): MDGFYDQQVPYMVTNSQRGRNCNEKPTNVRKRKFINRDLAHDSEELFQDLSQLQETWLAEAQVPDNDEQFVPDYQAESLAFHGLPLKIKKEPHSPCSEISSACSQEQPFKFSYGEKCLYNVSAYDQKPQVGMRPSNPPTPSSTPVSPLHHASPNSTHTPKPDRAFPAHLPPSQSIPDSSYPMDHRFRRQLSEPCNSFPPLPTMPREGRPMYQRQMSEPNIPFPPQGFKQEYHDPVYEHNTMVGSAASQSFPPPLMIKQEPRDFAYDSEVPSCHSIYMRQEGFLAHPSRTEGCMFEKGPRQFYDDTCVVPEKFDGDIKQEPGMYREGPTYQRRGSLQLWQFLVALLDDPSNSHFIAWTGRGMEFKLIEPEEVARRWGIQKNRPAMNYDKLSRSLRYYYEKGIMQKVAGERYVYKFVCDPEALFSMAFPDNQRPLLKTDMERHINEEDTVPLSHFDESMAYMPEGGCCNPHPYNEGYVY
Chain of ELF1 (P32519 whole entry): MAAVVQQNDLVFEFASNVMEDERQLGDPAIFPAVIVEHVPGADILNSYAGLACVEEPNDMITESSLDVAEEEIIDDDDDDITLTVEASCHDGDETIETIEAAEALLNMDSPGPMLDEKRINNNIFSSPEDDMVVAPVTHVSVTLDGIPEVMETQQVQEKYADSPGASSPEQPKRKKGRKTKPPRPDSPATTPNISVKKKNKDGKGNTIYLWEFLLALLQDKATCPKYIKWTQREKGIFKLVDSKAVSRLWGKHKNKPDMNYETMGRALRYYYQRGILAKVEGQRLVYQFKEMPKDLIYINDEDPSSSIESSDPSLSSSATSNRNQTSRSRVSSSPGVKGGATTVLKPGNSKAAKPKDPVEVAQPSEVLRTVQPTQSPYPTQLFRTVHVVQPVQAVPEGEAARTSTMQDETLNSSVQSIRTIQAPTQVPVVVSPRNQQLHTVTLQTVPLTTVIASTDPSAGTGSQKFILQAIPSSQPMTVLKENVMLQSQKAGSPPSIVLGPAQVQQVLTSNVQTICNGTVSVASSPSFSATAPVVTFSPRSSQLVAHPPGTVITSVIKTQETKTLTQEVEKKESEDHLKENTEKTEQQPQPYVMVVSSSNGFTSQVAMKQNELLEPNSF

With GCAACC, the binding signal was 1.06 fold enrichment (6-mer frequency, TF over GST control) in the experiment with FLI1; 1.07 fold enrichment (6-mer frequency, TF over GST control) in the experiment with ELK1; 1.06 fold enrichment (6-mer frequency, TF over GST control) with GABPA; 1.04 fold enrichment (6-mer frequency, TF over GST control) with ERG; 1.13 fold enrichment (6-mer frequency, TF over GST control) in the experiment with ELF1; 1.11 fold enrichment (6-mer frequency, TF over GST control) with EHF. Also, the binding signal in the experiment with SPIB is 1.04 fold enrichment (6-mer frequency, TF over GST control); with FEV, 1.17 fold enrichment (6-mer frequency, TF over GST control); with ETV5, 1.04 fold enrichment (6-mer frequency, TF over GST control); with SPIC it was 1.09 fold enrichment (6-mer frequency, TF over GST control); with ELF4, 1.03 fold enrichment (6-mer frequency, TF over GST control); in the experiment with ETV1 it was 1.02 fold enrichment (6-mer frequency, TF over GST control). Further, the binding signal is 1.1 fold enrichment (6-mer frequency, TF over GST control) in the experiment with ERF; 1.03 fold enrichment (6-mer frequency, TF over GST control) with ETV3L; 1.03 fold enrichment (6-mer frequency, TF over GST control) with ETS2; 1.13 fold enrichment (6-mer frequency, TF over GST control) in the experiment with SPDEF; 1.02 fold enrichment (6-mer frequency, TF over GST control) with ELF5; 1.02 fold enrichment (6-mer frequency, TF over GST control) in the experiment with ETV3. In addition, the binding signal with ETV6 was 1.02 fold enrichment (6-mer frequency, TF over GST control).

(Values after article PMC7862700, “An all-to-all approach to the identification of sequence-specific readers for epigenetic DNA modifications on cytosine”.)
